The inhibition is the relative decrease from the control value, in per cent.

In all, about 37,000 compounds went through this assay and about 2,800 (7.6%) were called active. Not shown: some 1% with an inconclusive outcome. For the sample, actives were picked, then their nearest neighbours and some compounds at random. A number with no mark means an inactive call. Cut-off read from the data, not from the text of the source: active = inhibition above about 80%; inconclusive = no clear call, values can overlap the other calls; inactive = below that.

The experiment is described as follows: NOMO-1 AML cell viability reduction, primary screen, STK33 inhibitor project, CellTiter-Glo luminescence (AID 2330). The following applies: NOMO-1 AML viability, 72 h, active compounds read high, concentration not given here.
As to `Cc1c(C(=O)N2CCOCC2)[nH]c2ccc(OCc3ccccc3)cc12`, the inhibition is 34.1%.

Consider `C[C@H](CO)N1C[C@H](C)[C@@H](CN(C)Cc2ccc(Cl)c(Cl)c2)Oc2c(NC(=O)C3CCCCC3)cccc2C1=O`, for which the inhibition was 102% (active).

On to `Cc1ccnc(N)c1`, for which the inhibition is 6.37%.

For the molecule `COC(=O)c1ccc(NC(=O)CSc2nc(-c3ccccc3)c(-c3ccccc3)[nH]2)cc1`, the inhibition is 102% (active).

For the molecule `CN(C)c1nc(SCCO)nc(N(C)C)n1`, the inhibition was 33.8%.

For the molecule `CCOC(=O)c1nnn2c1nc(N1CCN(c3ccccc3)CC1)c1ccccc12`, the inhibition was 101% (active).

For the molecule `COc1ccc(C[C@H]2COC(=O)[C@@H]2Cc2ccc(O[C@@H]3O[C@H](CO)[C@@H](O)[C@H](O)[C@H]3O)c(OC)c2)cc1OC`, the inhibition is 88.7% (active).

For `Cc1noc(C)c1S(=O)(=O)Nc1ccc2c(c1)CC(=O)N([C@@H](C)CO)C[C@@H](C)[C@@H](CN(C)C(=O)Nc1ccc(C(F)(F)F)cc1)O2`, the inhibition is 14.7%.

With `COC(=O)c1c(C)n(CCNc2ccc([N+](=O)[O-])cc2)c2ccc(O)cc12`, the inhibition is 32.6%.

On to `NC(CC(=O)Nc1ccc(Cl)cc1)C(=O)O` (stereo not given), for which the inhibition is 16.1%.

As for `Cc1ccc(S(=O)(=O)N(C)C[C@@H]2Oc3c(NC(=O)C4CCCCC4)cccc3C(=O)N([C@H](C)CO)C[C@H]2C)cc1`, the inhibition is 16.1%.

For `C[C@@H]1CN([C@H](C)CO)C(=O)c2cccc(NC(=O)Nc3ccccc3)c2O[C@H]1CN(C)Cc1ccccc1`, the inhibition is 75.5%.

`Cc1cc(=O)[nH]c(SCc2cn3c(C)cc(C)nc3n2)n1`: the inhibition is -6.02%.

Regarding `COc1ccc(NC(=O)Nc2ccc3c(c2)C(=O)N([C@H](C)CO)C[C@H](C)[C@H](CN(C)C(=O)Nc2c(C)noc2C)OCCCC[C@@H](C)O3)cc1`, the inhibition was -10.5%.

`C[C@H]1CN([C@@H](C)CO)C(=O)Cc2cc(NC(=O)Nc3ccc4c(c3)OCO4)ccc2O[C@H]1CN(C)CC1CC1`: the inhibition was 11.8%.

Take `Cc1cc(C)cc(OCC(=O)Nc2cccc(-c3nnc(-c4ccccc4)o3)c2)c1`: the inhibition was 42.7%.

For `C[C@@H]1CN([C@H](C)CO)C(=O)c2cccc(NS(=O)(=O)c3ccc(F)cc3)c2O[C@@H]1CN(C)C(=O)Nc1ccc(C(F)(F)F)cc1`, the inhibition is 101% (active).

`COc1ccc(CN(C)C[C@H]2Oc3ccc(NC(=O)Cc4ccccc4)cc3CC(=O)N([C@@H](C)CO)C[C@@H]2C)cc1`: the inhibition is 22.8%.

Consider `C[C@H]1CN([C@@H](C)CO)C(=O)c2cccc(NS(C)(=O)=O)c2O[C@@H]1CN(C)C(=O)Nc1ccc(F)cc1`, for which the inhibition is -0.485%.

As to `COC(=O)COc1cccc(NC(=O)c2cc(OC)c(OC)c(OC)c2)c1`, the inhibition was 124% (active).

With `Cc1ccc(S(=O)(=O)N(C)C[C@H]2Oc3ccc(NC(=O)Cc4cn(C)c5ccccc45)cc3CC(=O)N([C@@H](C)CO)C[C@H]2C)cc1`, the inhibition is 15.7%.

As for `C[C@@H]1CN([C@H](C)CO)C(=O)c2cccc(NC(=O)c3cnccn3)c2O[C@@H]1CN(C)Cc1ccncc1`, the inhibition is 13.1%.

In the case of `CC(C)NC(=O)Nc1ccc2c(c1)C(=O)N([C@@H](C)CO)C[C@@H](C)[C@H](CN(C)Cc1ccc(-c3ccccc3)cc1)O2`, the inhibition was 36.3%.

On to `C[C@H]1CN([C@@H](C)CO)C(=O)Cc2cc(NC(=O)C3CC3)ccc2O[C@@H]1CN(C)C(=O)NC1CCCCC1`, for which the inhibition is -0.0688%.

With `Cc1ccc(S(=O)(=O)Nc2ccc3c(c2)C(=O)N([C@@H](C)CO)C[C@@H](C)[C@@H](CN(C)Cc2ccc(C(=O)Nc4ccccc4N)cc2)O3)cc1`, the inhibition is 110% (active).

For `C[C@@H]1CN([C@@H](C)CO)C(=O)c2cc(NC(=O)Nc3cccc4ccccc34)ccc2O[C@H]1CN(C)Cc1ccc(Oc2ccccc2)cc1`, the inhibition was 115% (active).

As for `COc1cc(NC(=O)COc2cc(C)c(Br)c(C)c2)c(OC)cc1Cl`, the inhibition is 6.99%.

On to `Cc1cc(Cl)ccc1NC(=O)CN(c1ccc(Cl)c(Cl)c1)S(C)(=O)=O`, for which the inhibition is 16%.

`CS(=O)(=O)N(CC(=O)Nc1ccc(F)c(F)c1)c1ccccc1F`: the inhibition is -8.09%.

With `C[C@@H]1CN([C@H](C)CO)C(=O)Cc2cc(N(C)C)ccc2O[C@@H]1CN(C)Cc1ccccc1`, the inhibition was 124% (active).

For the molecule `O=C(OCC1OC(Oc2ccc(O)cc2COC(=O)C2(O)C(O)CCC(O)C2O)C(O)C(O)C1O)c1ccccc1` (stereo not given), the inhibition was 17%.

For `O=C(CSc1nccc(=O)[nH]1)Nc1ccc([N+](=O)[O-])cc1`, the inhibition was 11.7%.

`C[C@@H]1CN([C@H](C)CO)C(=O)c2cc(NS(=O)(=O)c3cccs3)ccc2O[C@H]1CN(C)Cc1ccncc1`: the inhibition was -4.5%.

For the molecule `COc1ccc(-c2nnc(SCC(=O)Nc3cccc(SC)c3)n2C)cc1`, the inhibition is -20%.

Take `C[C@H]1CN([C@@H](C)CO)C(=O)c2cc(NS(=O)(=O)c3cn(C)cn3)ccc2O[C@H]1CN(C)CC1CCCCC1`: the inhibition was 0.874%.

As to `Cc1cc2c(=O)n(C)c(SCC(=O)c3cc4ccccc4o3)nc2s1`, the inhibition is -4.22%.

As for `COc1ccc(CN(C)C[C@@H]2Oc3ccc(NC(=O)c4ccncc4)cc3CC(=O)N([C@H](C)CO)C[C@H]2C)cc1`, the inhibition was 13.5%.

Regarding `CC(C)=CC1C(C(=O)O)C1(C)C` (stereo not given), the inhibition was -10.7%.

Consider `C[C@H]1CN([C@@H](C)CO)C(=O)Cc2cc(NC(=O)CCCN(C)C)ccc2O[C@@H]1CN(C)Cc1ccc(-c2ccccc2)cc1`, for which the inhibition is 24.3%.

As for `C[C@@H]1CN([C@H](C)CO)C(=O)c2cc(NC(=O)Nc3ccc4c(c3)OCO4)ccc2O[C@@H]1CN(C)Cc1ccc(C(F)(F)F)cc1`, the inhibition was 50.9%.

Take `C[C@@H]1CN([C@@H](C)CO)C(=O)c2cccc(NC(=O)c3ccc(-c4nccs4)cc3)c2O[C@@H]1CN(C)Cc1ccncc1`: the inhibition was 35.3%.

In the case of `COc1ccc(S(=O)(=O)N(C)C[C@@H]2Oc3ccc(NC(=O)Cc4cn(C)c5ccccc45)cc3C(=O)N([C@H](C)CO)C[C@H]2C)cc1`, the inhibition was 3.23%.

For `C[C@@H]1CN([C@@H](C)CO)C(=O)c2cc(NC(=O)C3CCCCC3)ccc2O[C@@H]1CN(C)S(=O)(=O)c1ccc(F)cc1`, the inhibition was -1.45%.

Take `C[C@@H]1CN([C@H](C)CO)C(=O)c2cc(NC(=O)Nc3ccc(F)cc3)ccc2O[C@@H]1CN(C)Cc1ccc(Cl)c(Cl)c1`: the inhibition is 62.8%.

On to `C[C@@H]1CN([C@H](C)CO)C(=O)Cc2cc(NC(=O)Nc3ccc4c(c3)OCO4)ccc2O[C@H]1CN(C)Cc1ccc(C(=O)O)cc1`, for which the inhibition is 20.5%.

`C[C@H]1CN([C@@H](C)CO)C(=O)Cc2cc(N(C)C)ccc2O[C@@H]1CN(C)Cc1ccc(-c2ccccc2)cc1`: the inhibition was 65.8%.

Consider `Cc1ccc(S(=O)(=O)Nc2cccc3c2O[C@H](CN(C)C(=O)Nc2ccc(C(F)(F)F)cc2)[C@@H](C)CN([C@@H](C)CO)C3=O)cc1`, for which the inhibition is -0.901%.

Turning to `C[C@H]1CN([C@@H](C)CO)C(=O)c2cc(NC(=O)c3ccncc3)ccc2O[C@H]1CN(C)Cc1ccc(C(=O)Nc2ccccc2N)cc1`, the inhibition is 107% (active).

With `C[C@@H]1CN([C@@H](C)CO)C(=O)c2cc(NC(=O)Nc3cccc4ccccc34)ccc2O[C@H]1CN(C)Cc1ccc(Cl)c(Cl)c1`, the inhibition is 94% (active).

Turning to `COC(=O)c1cc(OC)c(OC)cc1NC(=O)COc1ccccc1Cl`, the inhibition is -12.9%.

The values are drawn from PubChem BioAssay AID2330 (Broad Institute, 2010).
